From PubChem BioAssay come the findings set out here.

Molecules are shown by their SMILES. Active and inactive are the calls of the source.

Experiment [1] relates to Plasmodium falciparum Sir2 (PF13_0152, Sir2A). Put plainly: Plasmodium falciparum Sir2A binding compounds – biochemical, small-molecule microarray, 635 nm fluorescence, primary screen (AID 1098).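 Further: score merges spot fluorescence intensity with its signal-to-noise ratio.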 The conditions noted are these: fluorescence 635 nm, higher = more signal.
Experiment [2] can be described thus: probe aDKK1 binding to arrayed compounds – biochemical, biotinylated probe, 635/667 nm fluorescence, primary screen (AID 1099).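 Further: score merges 667nm spot fluorescence with signal to noise across triplicate slides.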 As to conditions: small-molecule microarray, higher = more signal.
Experiment [3] can be described thus: probe aCHRDL2 binding to arrayed compounds – biochemical, biotinylated probe, 635/667 nm fluorescence, primary screen (AID 1100). As to conditions: small-molecule microarray, higher = more signal.
Experiment [4] can be described thus: change in splice reporter luminescence, either direction, cell-based, HEK293, spliceosome inhibition project, primary screen (AID 1101).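 Further: HEK293 cells carrying a splicing-competent luciferase reporter gene; test concentration not given here.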 The conditions noted are these: HEK293 splicing luciferase reporter, 24 h, higher = more signal, called active from +8 up or from −8 down.
The target in experiment [5] is Fibroblast growth factor 10 (Homo sapiens) (UniProt O15520). As to the kind of experiment: compounds binding fibroblast growth factor 10 – biochemical, small-molecule microarray, 635 nm fluorescence, primary screen (AID 1102). As to conditions: FGF10 binding, fluorescence 635 nm, higher = more signal.
Chain of Fibroblast growth factor 10 (Homo sapiens) (O15520 whole entry, looked up): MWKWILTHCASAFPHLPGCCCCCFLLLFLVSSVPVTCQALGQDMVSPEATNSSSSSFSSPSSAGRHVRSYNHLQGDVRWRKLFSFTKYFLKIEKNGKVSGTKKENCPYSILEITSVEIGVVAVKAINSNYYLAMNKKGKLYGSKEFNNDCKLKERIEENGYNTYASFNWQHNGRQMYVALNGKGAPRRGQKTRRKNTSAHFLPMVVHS
Experiment [6] relates to glycogen synthase kinase-3 (GSK3A per assay name; protocol says GSK3B). As to the kind of experiment: compounds binding glycogen synthase kinase-3 – biochemical, small-molecule microarray, 635 nm fluorescence, GSK3A, primary screen (AID 1103). Further: the record names both GSK3A and GSK3B. As to conditions: fluorescence 635 nm, higher = more signal.
Experiment [7] deals with Epidermal growth factor receptor (Homo sapiens) (UniProt P00533). As to the kind of experiment: compounds binding epidermal growth factor receptor – biochemical, small-molecule microarray, 635 nm fluorescence, primary screen (AID 1104).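 Further: score merges 667 nm emission intensity with spot signal to noise over triplicate slides.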 The conditions noted are these: EGFR binding, higher = more signal.
Chain of Epidermal growth factor receptor (Homo sapiens) (P00533 whole entry, looked up): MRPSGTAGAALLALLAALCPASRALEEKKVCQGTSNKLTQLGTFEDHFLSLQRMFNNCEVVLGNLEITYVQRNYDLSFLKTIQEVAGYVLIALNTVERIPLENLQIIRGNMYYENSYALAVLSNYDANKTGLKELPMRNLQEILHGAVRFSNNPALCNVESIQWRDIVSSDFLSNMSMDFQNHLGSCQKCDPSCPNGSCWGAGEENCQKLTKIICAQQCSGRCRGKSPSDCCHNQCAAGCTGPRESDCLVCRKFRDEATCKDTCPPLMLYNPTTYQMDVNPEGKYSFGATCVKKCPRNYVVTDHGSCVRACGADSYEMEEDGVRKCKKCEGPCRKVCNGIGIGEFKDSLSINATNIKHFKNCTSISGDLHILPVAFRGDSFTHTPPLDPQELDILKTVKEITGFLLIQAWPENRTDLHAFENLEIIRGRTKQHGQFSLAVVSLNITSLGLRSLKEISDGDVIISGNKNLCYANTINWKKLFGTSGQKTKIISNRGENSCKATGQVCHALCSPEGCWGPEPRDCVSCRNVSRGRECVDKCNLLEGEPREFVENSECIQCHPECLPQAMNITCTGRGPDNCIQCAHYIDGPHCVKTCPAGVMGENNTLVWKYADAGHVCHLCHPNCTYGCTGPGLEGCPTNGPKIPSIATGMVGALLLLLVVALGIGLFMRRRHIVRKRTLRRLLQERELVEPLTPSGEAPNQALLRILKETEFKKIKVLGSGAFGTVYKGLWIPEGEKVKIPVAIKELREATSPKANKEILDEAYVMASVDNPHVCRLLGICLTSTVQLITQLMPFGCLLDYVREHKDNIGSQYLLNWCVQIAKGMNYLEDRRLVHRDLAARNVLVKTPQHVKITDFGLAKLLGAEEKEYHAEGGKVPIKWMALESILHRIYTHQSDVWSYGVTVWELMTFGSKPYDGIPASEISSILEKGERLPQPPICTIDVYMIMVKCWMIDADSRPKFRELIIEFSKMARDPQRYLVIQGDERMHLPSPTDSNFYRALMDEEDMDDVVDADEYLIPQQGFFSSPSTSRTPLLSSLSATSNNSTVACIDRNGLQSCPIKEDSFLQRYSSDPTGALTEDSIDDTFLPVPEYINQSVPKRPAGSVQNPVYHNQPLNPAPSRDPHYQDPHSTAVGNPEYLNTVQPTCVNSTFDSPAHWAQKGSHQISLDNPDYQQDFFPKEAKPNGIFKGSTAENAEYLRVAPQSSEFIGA
Experiment [8] addresses Follistatin-related protein 3 (Homo sapiens) (UniProt O95633). As to the kind of experiment: compounds binding follistatin-related protein 3 – biochemical, small-molecule microarray, 635 nm fluorescence, primary screen (AID 1105).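 Further: score merges emission near 667 nm and signal to noise per printed spot across three slides.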 The conditions noted are these: FSTL3 binding, higher = more signal.
Experiment [9] concerns the target Dickkopf-related protein 1 (Homo sapiens) (UniProt O94907). Put plainly: small molecules binding DKK1 protein – biochemical, small-molecule microarray, 635 nm fluorescence scan, primary screen (AID 1106).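 Further: score merges emission near 667 nm with signal to noise over three replicate slides.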 The conditions noted are these: higher = more signal.
For experiment [10], the system named is Inhibin beta A chain (activin A). Put plainly: small molecules binding activin A – biochemical, small-molecule microarray, 635 nm fluorescence scan, primary screen (AID 1107).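 Further: mouse activin A protein probed at 4.33 µg/mL on printed slides; score merges bound-protein fluorescence near 667 nm with spot signal-to-noise.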 As to conditions: INHBA, higher = more signal.
The test system of experiment [11] is Human papillomavirus type 1a protein E7 (residues 44-93). As to the kind of experiment: small molecules binding HPV E7 44-93 – biochemical, small-molecule microarray, residues 44-93, 635 nm fluorescence, primary screen (AID 1108).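 Further: E7 fragment applied at 1 µg/mL in TBST for 1 h at 4 C; score combines spot fluorescence with its signal to noise ratio.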 As to conditions: fluorescence 635 nm, higher = more signal.
The nature of experiment [12]: hepatitis C replication reporter changes, two-sided – Huh7 cells, luciferase reporter, HCV replication inhibitor project, primary screen (AID 1109).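 Further: huh7 hepatoma cells harbouring a luciferase neomycin HCV replicon reporter; luciferase luminescence as measure of HCV replicon replication; test concentration not given here.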 As to conditions: Huh7 HCV replicon luciferase reporter, 48 h; higher = more signal.
In experiment [13] the target is Left-right determination factor 2 (Homo sapiens) (UniProt O00292). As to the kind of experiment: small molecules binding LEFTY2 protein – biochemical, small-molecule microarray, 635 nm fluorescence scan, primary screen (AID 1110). As to conditions: higher = more signal.
Chain of Left-right determination factor 2 (Homo sapiens) (O00292 whole entry, looked up): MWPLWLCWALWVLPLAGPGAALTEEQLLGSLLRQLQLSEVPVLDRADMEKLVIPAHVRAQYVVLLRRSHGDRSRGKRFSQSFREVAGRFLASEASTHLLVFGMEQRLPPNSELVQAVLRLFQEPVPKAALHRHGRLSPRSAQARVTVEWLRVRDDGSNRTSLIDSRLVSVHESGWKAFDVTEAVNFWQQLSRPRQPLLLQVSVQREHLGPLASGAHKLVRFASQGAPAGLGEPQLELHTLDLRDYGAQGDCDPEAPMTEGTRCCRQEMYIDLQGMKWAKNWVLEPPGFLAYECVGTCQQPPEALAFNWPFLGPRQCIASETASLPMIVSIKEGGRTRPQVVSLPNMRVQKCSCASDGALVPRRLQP
Experiment [14] concerns the target Calmodulin-1 (Homo sapiens) (UniProt P0DP23). As to the kind of experiment: small molecules binding calmodulin-1 with EGTA – biochemical, small-molecule microarray, Cy5-labelled CALM1, profiling panel (AID 1111).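 Further: labelled calmodulin applied in Tris saline Tween buffer holding calcium plus EGTA and DTT.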 The conditions noted are these: Cy5-CALM1 binding fluorescence, higher = more signal.
Experiment [15] shares this target. As to the kind of experiment: small molecules binding Ca-loaded calmodulin-1 – biochemical, small-molecule microarray, Cy5-labelled CALM1, plus calcium, artefact control for SMM control-protein annotation, profiling panel (AID 1112).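 Further: score merges spot fluorescence with signal to noise from triplicate slides.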 The conditions noted are these: Cy5-CALM1 binding fluorescence, higher = more signal.
The nature of experiment [16]: probe aWnt5a binding to arrayed compounds – biochemical, biotinylated probe, 635/667 nm fluorescence, primary screen (AID 1113).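 Further: score merges 667 nm fluorescence intensity with signal-to-noise per printed feature.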 As to conditions: small-molecule microarray, higher = more signal.
A short description of experiment [17]: probe aShh binding to arrayed compounds – biochemical, biotinylated probe, 635/667 nm fluorescence, primary screen (AID 1114).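 Further: probe is biotin-labelled aShh protein from a stem cell growth factor screen; measures binding of labelled protein to compounds printed on the slide; score merges feature fluorescence at 667 nm with signal-to-noise.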 The conditions noted are these: small-molecule microarray, higher = more signal.
A short description of experiment [18]: probe aNog binding to arrayed compounds – biochemical, biotinylated probe, 635/667 nm fluorescence, primary screen (AID 1115).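 Further: probe is biotinylated aNog protein used at 0.15 µg/mL for 1 h at 4 C; z-score combines 667 nm fluorescence of each spot with its signal to noise.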 As to conditions: small-molecule microarray, higher = more signal.
In experiment [19] the target is Torsin-1A-interacting protein 1 (Homo sapiens) (UniProt Q5JTV8). Put plainly: compound microarray binding of lysate hLAP1 – cell lysate, small-molecule microarray, COS7 lysate, 635/667 nm fluorescence, primary screen (AID 1116). The conditions noted are these: 635 nm fluorescence, higher = more signal.
Chain of Torsin-1A-interacting protein 1 (Homo sapiens) (Q5JTV8 whole entry, looked up): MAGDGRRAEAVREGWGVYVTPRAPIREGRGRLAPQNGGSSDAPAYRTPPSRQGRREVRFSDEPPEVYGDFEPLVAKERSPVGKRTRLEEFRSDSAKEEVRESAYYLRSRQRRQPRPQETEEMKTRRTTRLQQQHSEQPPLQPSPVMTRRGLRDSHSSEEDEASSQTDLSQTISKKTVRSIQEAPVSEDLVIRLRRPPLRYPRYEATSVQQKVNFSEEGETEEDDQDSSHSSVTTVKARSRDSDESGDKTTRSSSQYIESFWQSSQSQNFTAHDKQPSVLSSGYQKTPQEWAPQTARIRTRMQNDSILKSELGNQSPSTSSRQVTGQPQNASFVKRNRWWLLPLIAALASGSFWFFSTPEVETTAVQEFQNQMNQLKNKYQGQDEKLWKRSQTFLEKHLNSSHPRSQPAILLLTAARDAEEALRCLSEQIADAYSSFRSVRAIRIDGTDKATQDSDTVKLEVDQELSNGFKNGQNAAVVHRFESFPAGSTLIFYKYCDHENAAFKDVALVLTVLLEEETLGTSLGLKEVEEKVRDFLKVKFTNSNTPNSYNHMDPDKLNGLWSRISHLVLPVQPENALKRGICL
Experiment [20] deals with Alpha-bungarotoxin (Bungarus multicinctus) (UniProt P60615). Put plainly: compounds binding labelled alpha-BTX control protein – biochemical, small-molecule microarray, Alexa647 label, 635/667 nm fluorescence, artefact control for SMM control protein annotation, profiling panel (AID 1117). As to conditions: alpha-BTX-A647 binding fluorescence, higher = more signal.
Chain of Alpha-bungarotoxin (Bungarus multicinctus) (P60615 whole entry, looked up): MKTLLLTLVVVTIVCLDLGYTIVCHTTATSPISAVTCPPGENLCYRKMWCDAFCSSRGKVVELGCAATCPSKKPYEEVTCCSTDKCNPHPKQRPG

Chain of Follistatin-related protein 3 (Homo sapiens) (O95633 whole entry, looked up): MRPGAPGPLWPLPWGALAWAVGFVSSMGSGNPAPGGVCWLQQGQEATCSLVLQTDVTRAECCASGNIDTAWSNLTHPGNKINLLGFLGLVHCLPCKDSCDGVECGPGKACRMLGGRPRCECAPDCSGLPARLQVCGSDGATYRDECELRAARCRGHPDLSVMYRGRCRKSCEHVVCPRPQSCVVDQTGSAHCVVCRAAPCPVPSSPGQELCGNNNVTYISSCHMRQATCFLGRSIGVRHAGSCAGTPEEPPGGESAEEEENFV
Chain of Dickkopf-related protein 1 (Homo sapiens) (O94907 whole entry, looked up): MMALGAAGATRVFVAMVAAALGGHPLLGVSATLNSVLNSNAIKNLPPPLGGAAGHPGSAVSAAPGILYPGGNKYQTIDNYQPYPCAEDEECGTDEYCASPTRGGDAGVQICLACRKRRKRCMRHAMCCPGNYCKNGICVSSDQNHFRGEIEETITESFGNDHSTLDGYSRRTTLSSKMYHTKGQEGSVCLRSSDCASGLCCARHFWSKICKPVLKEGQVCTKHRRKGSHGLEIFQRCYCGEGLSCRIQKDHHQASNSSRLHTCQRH

As for `COc1ccc(CCNC(=O)[C@@]2(Sc3ccc(C)cc3)CC(=O)N(Cc3ccccc3)[C@@H]2c2ccc(CO)cc2I)cc1`, the composite z-score in [1] was 1.16; in experiment [2], -0.0607; in experiment [3] it was 0.566; in experiment [5], -0.553; in [6], -0.407; in experiment [7], -0.46. Also, the composite z-score in experiment [8] is 0.149; in experiment [9], 0.0928; in experiment [10] it was 0.761; in experiment [11], 0.152; in experiment [13], -1.46; in experiment [14] it was -0.615. In addition, the composite z-score in [15] was -0.0032; in [16], -0.17; in [17], -0.596; in experiment [18], 0.0805; in experiment [19] it was -0.72; in experiment [20], 0.672. Moreover, the z-score in experiment [4] was -1.24 (inactive); in experiment [12] it was -2.18.
On to `CCCCCCC#C[Si](O[C@H](c1ccccc1)c1cn(Cc2ccccc2)nn1)(C(C)C)C(C)C`, for which the composite z-score was -0.068 in [1]; -0.0783 in [2]; -0.14 in experiment [3]; 0.232 in experiment [5]; 0.305 in experiment [6]; 0.302 in [7]. For the same compound, the composite z-score is 0.388 in experiment [8]; 0.279 in [9]; 0.403 in [10]; 0.382 in experiment [11]; 0.367 in [13]; -0.0092 in experiment [14]. Further, the composite z-score in experiment [15] is 0.716; in experiment [16], -0.151; in experiment [17] it was -0.108; in experiment [18] it was -0.183; in experiment [19], 0.523; in [20], 0.172. In addition, the z-score in [4] is -1.51 (inactive); in experiment [12], -1.93.
On to `COC(=O)C(CC#Cc1ccc2c(c1)[C@]1(C(=O)N2)[C@H](C(=O)O)[C@H]2C(=O)O[C@H](c3ccccc3)[C@H](c3ccccc3)N2[C@@H]1c1ccc(OCCO)cc1)C(=O)OC`, for which the composite z-score in experiment [1] is 1.53; in experiment [2] it was 0.393; in [3] it was 0.799; in experiment [5], 1.15; in experiment [6], 0.987; in experiment [7], -0.199. The composite z-score in experiment [8] is 0.0514; in experiment [9], -0.611; in experiment [10], 0.117; in experiment [11], 0.738; in [13] it was 0.155; in [14] it was 2.16. The composite z-score in experiment [15] is 0.717; in experiment [16], -0.0229; in experiment [17] it was 0.166; in [18], 0.78; in [19] it was 1.5; in [20] it was 3.51. Moreover, the z-score was -1.31 (inactive) in [4] and -0.555 in [12].
For the compound `CC(C)C[C@@H]1NC(=O)[C@@H]2C[C@H](C(=O)NCCCCCNC(=O)CS)[C@H](c3cccc(OCCO)c3)N2C1=O`, the composite z-score worked out at 1.68 in experiment [1]; 0.588 in [2]; 0.619 in experiment [3]; 0.654 in experiment [5]; 1.32 in experiment [6]; 0.717 in experiment [7]. The composite z-score in experiment [8] is 0.921; in experiment [9] it was 0.741; in experiment [10], 0.947; in [11], 0.64; in [13] it was 0.581; in [14], 0.942. For the same compound, the composite z-score was 0.0355 in experiment [15]; -0.0236 in [16]; 0.242 in experiment [17]; 0.418 in experiment [18]; 1.25 in [19]; 2.72 in [20]. Further, the figures for the z-score in experiment [4] and in experiment [12] were -1.15 (inactive) and 0.568, respectively.
Take `COCCOC(=O)N1C(=O)[C@@]2(c3cc(C#CCCO)ccc31)[C@H](c1ccccc1OCCO)N1[C@H](c3ccccc3)[C@H](c3ccccc3)OC(=O)[C@H]1[C@@H]2C(=O)NC[C@H](O)c1ccccc1`: the composite z-score came out at 1.34 in experiment [1]; 0.704 in [2]; 0.416 in [3]; 1.16 in experiment [5]; 1.22 in [6]; 0.2 in [7]. The composite z-score came to 1.35 in [8]; 0.74 in experiment [9]; 0.274 in experiment [10]; 0.722 in experiment [11]; 0.449 in experiment [13]; 1.11 in [14]. Moreover, the composite z-score is 0.678 in experiment [15]; -0.0512 in experiment [16]; 0.275 in [17]; 0.482 in experiment [18]; 1.38 in experiment [19]; 1.89 in [20]. Besides, the results for the z-score in experiment [4] and in experiment [12] were -0.428 (inactive) and -1.53, respectively.
`O=C1O[C@@H](c2ccccc2)[C@@H](c2ccccc2)N2[C@@H](c3ccc(OCCO)cc3)[C@]3(C(=O)Nc4ccc(C#CC5(O)CCCCCC5)cc43)[C@@H](C(=O)NC[C@H](O)c3ccccc3)[C@H]12`: the composite z-score in [1] amounted to 1.37; in experiment [2], 0.914; in experiment [3] it was 0.864; in [5] it was 1.15; in [6], 1.17; in experiment [7], 0.244. Further, the composite z-score was 1.25 in [8]; 0.382 in [9]; 0.42 in [10]; 1.24 in experiment [11]; 0.497 in experiment [13]; 1.97 in experiment [14]. Besides, the composite z-score is 0.638 in [15]; -0.0877 in experiment [16]; 0.172 in [17]; 1.21 in [18]; 1.94 in experiment [19]; 2.42 in [20]. Further, the z-score in experiment [4] is -0.828 (inactive); in experiment [12], -2.06.
